Hit rate of the full screen: of about 310,000 compounds, about 11,000 (3.5%) were called active. Roughly 4% stayed inconclusive and do not appear here. The sample holds actives, similar compounds and a random draw of the others, so the mix is not that of the screen. Calls come from the whole dose curve; as a rule, active = well fitted inhibition curve with a large enough effect; inconclusive = small, poorly fitted or top-dose-only effect, or another doubt; inactive = no such curve, though single readings can be large or run the other way.
Potency is the fitted concentration of half-maximal effect.

This assay addresses 4'-phosphopantetheinyl transferase ffp (Bacillus subtilis) (UniProt Q9F4F7). As to the kind of experiment: qHTS Assay for Inhibitors of Bacillus subtilis Sfp phosphopantetheinyl transferase (PPTase).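 For largest response in the series, negative = inhibition: 0% = enzyme reaction without inhibitor and -100% = no enzyme wells.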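 Note: the enzyme is Sfp with the accession as filed and its product quenches rhodamine fluorescence.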 The following applies: Biochemical Sfp PPTase activity. An outline of the steps:
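Compounds were incubated with enzyme (final 15 nM) for 15 min at room temperature before substrate addition started the reaction. Fluorescence at 525 nm excitation, 598 nm emission was recorded immediately and after 30 minutes.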
`C=CCSc1nc2c(c(=O)[nH]c(=O)n2C)n1Cc1ccccc1`: the largest response in the series, negative = inhibition is 9.86% (inactive). Still for that read-out and setting: in the case of `COc1cccc(CNC(=O)CN(C)S(=O)(=O)c2ccc3c(c2)c(=O)n(C)c(=O)n3C)c1` it was -4.3% (inactive). As for `O=C(NCc1ccc(F)cc1)C1CCN(C(=O)Nc2ccc(F)cc2)CC1`, the largest response in the series, negative = inhibition is 9.57% (inactive). For `OCCN1CCN(c2nnc(-c3ccccc3)c3ccccc23)CC1`, the largest response in the series, negative = inhibition is 21.7% (inactive).

As for `O=C(Cc1ccc(F)cc1)N/N=C/c1ccc2c(c1)OCO2`, the largest response in the series, negative = inhibition is 18.6% (inactive). For `CCOC(=O)c1sc(=S)n(-c2cccc(OC)c2)c1N`, the Potency was 39.8 µM (active). For the molecule `Cn1c(SCC(=O)N2CCCC2)nnc1-c1ccc2c(c1)OCO2`, the largest response in the series, negative = inhibition is 8.6% (inactive). With `CC(=O)Nc1cccc(C(=O)Nc2nc(C)cs2)c1`, the largest response in the series, negative = inhibition was -6.97% (inactive). As to `COc1cc(Cl)c(C)cc1NC(=O)CSc1nnc(-c2ccco2)n1CC(C)C`, the Potency was 44.7 µM (active). As to `COc1cccc(N(C(=O)c2snc(C(N)=O)c2N)C(C(=O)NCC2CCCO2)c2c[nH]c3ccccc23)c1` (stereo not given), the largest response in the series, negative = inhibition was -7.12% (inactive). The same measure, in the same setting: for `O=CN1CCN(C(=O)c2ccc3c(c2)OCO3)CC1` the value was 5.66% (inactive); for `COc1cc(C(=O)NCc2cc3cc(Cl)ccc3n2C)cc(OC)c1OC`, 9.69% (inactive). On the same count and under the same terms, in the case of `Cc1cc(=O)[nH]c(N/N=C/c2c(C)nn(-c3ccccc3Cl)c2Cl)n1` it was -9.72% (inactive); in that of `CCOc1ccc(C(=O)CCN2CCOCC2)cc1`, -10.8% (inactive).

As to `Cc1ccc(S(=O)(=O)N(C)C)cc1NC(=O)c1ccccc1Br`, the largest response in the series, negative = inhibition was 14% (inactive). As for `CCc1cccc(C)c1N1C(=O)CN(Cc2ccccc2)C1=S`, the largest response in the series, negative = inhibition is 13.8% (inactive). As for `COc1ccc(NC(=O)c2cccc(Cl)c2)c[n+]1[O-]`, the largest response in the series, negative = inhibition is -0.333% (inactive).

Take `CCCc1cc(=O)oc2c(C)c(OCC(=O)Nc3ccccn3)ccc12`: the largest response in the series, negative = inhibition was -8.94% (inactive). `O=[N+]([O-])c1cc([N+](=O)[O-])c2cccnc2c1O`: the Potency is 39.8 µM (active). As to `CN(CC1CCCO1)S(=O)(=O)c1ccc(C(=O)Nc2ccc([N+](=O)[O-])cc2)cc1` (stereo not given), the largest response in the series, negative = inhibition was -10.7% (inactive). Turning to `CN1CCN(c2ccccc2NC(=O)COc2ccc(C3CCCCC3)cc2)CC1`, the largest response in the series, negative = inhibition is -19.2% (inactive). The same measure, in the same setting: in the case of `O=C(NCc1ccc(Cl)cc1)C1CCN(S(=O)(=O)c2cccs2)CC1` it was 2.39% (inactive); in that of `CC(=O)c1ccc(NC(=O)c2ccc(-n3cncn3)c([N+](=O)[O-])c2)cc1`, -0.369% (inactive); in that of `Cc1cc(=O)oc2c3c(cc(OCC(=O)NCCC(=O)N[C@@H](C)C(=O)O)c12)OC(C)(C)CC3`, 2.46% (inactive). As to `COc1cccc(C(=O)NC(=O)Nc2nc(C)cc(C(F)(F)F)n2)c1`, the largest response in the series, negative = inhibition is 14.9% (inactive).

The values above are taken from PubChem BioAssay AID1490 (National Center for Advancing Translational Sciences (NCATS), 2009).
